# Only a selection was taken, and hits are over-represented in it overall.
# Cycloheximide cs – affects cycloheximide protein synthesis inhibition readout, counter-screen | max response, % | cell reporter, cycloheximide protein synthesis inhibition counterscreen | 300,000 compounds, 12% hits; in the data active = max response mostly above about 13%, no sharp cut-off; inactive = mostly below about 14%; note: read at 38.3 µM for the half of the compounds with a filed dose; 0% is about no effect
# Shiga toxin inh – blocks Shiga toxin action in Vero cells; Vero cells, Shiga toxin protein synthesis inhibition reporter; inhibition, % at 38.7 µM; 290,000 compounds, 9.2% hits; in the data active = inhibition mostly above about 28%, no sharp cut-off; inactive = mostly below about 43%; note: 0% is about no effect
# MARV entry inh – inhibitors of Marburg virus binding or cell entry | Marburg virus pseudotyped entry inhibition, cell reporter | Potency, µM (titrated, usually from 37.8 µM), without a hit: at the top dose activity change, negative = inhibition, most hits filed as inhibitors | 300,000 compounds, 1.8% hits | AID 540276; calls by dose curve; tested in HEK293 cells; note: potency is the fitted concentration of half-maximal effect; % is set by controls: 0 for no effect and ±100 for the full control effect
# Lassa entry inh – inhibitors of Lassa virus binding or cell entry. 300,000 compounds, 1.2% hits. Lassa virus pseudotype entry inhibition, cell reporter. Potency, µM (top dose mostly 37.9 µM), for inactives: top-dose activity change, negative = inhibition, most hits filed as inhibitors; calls by dose curve; tested in HEK293 cells; note: potency is the fitted concentration of half-maximal effect; % is set by controls: 0 for no effect and ±100 for the full control effect; nearly all actives have a fitted effect of over 50% in size
# AMA1-RON2 inh – inhibitors of Plasmodium falciparum AMA1-RON2 interaction; AlphaScreen AMA1-biotinylated RON2 peptide binding; Potency, µM (series often up to 58.2 µM), inactives show top-dose activity change, negative = inhibition, usual class: inhibitors; 360,000 compounds, 0.2% hits; AID 720542; active = well fitted inhibition curve with a large enough effect; inconclusive = small, poorly fitted or top-dose-only effect; inactive = no such curve, though single readings can be large or run the other way;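 note: potency is the fitted concentration of half-maximal effect; 0% = vehicle wells and -100% = peptide control; nearly all actives have a fitted effect of over 45% in size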
#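 AMA1 (3D7) with his tag at 25 nM final met compounds first, then biotinylated RON2 peptide at 25 nM; detection used donor plus acceptor beads, 10 µg/mL apiece, read by AlphaScreen after 30 min at room temperature.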
# * marks the source's active call; other numbers are inactive results; ? = inconclusive; . = no result shown; [ ] = dose if it differs, or a comment.
SMILES,Cycloheximide cs,Shiga toxin inh,MARV entry inh,Lassa entry inh,AMA1-RON2 inh
CCC/C(=N/NC(=O)c1csc(C)c1C)c1ccc(Cl)s1,36,92*,11%,-28%,19%
Cc1ccc(-c2noc(CSc3nnc(Cc4ccccc4)n3-c3ccc(Cl)cc3)n2)cc1,-2,-9,?,1.6µM*,-12%
COc1ccc(NC(=O)CC2CC3CCC2C3)cc1S(=O)(=O)N1CCOCC1 (stereo not given),.,.,1%,?,6%
CCOc1ccc(-c2c(C)nn3c(C)c(C(=O)NCC(C)c4ccccc4)cnc23)cc1OCC (stereo not given),.,.,.,17%[46.1 µM],.
Cn1cnc2cc(NC(=O)c3cccs3)ccc21,41*,69*,?,-23%[46.1 µM],6%
COc1ccc(C(=O)/C=C\c2ccc(NC(=O)c3cccs3)cc2)cc1,-4,-2,-25%,?,-22%
Cc1cccc(C(=O)NC2=NCCS2)c1,35*,56*,?,?,8%
COc1cccc([C@H]2/C(=C(\O)c3cnn(-c4ccccc4)c3C)C(=O)C(=O)N2CCN(C)C)c1,.,.,0%,.,.
Cc1nn(-c2ccccc2)c(Cl)c1/C=N/NC(=O)OC(C)(C)C,38*,71*,?,?,3%
Cc1ccc(NC(=O)Nc2ccc3c(c2)OCO3)cc1F,73*,90*,.,.,9%
Cc1ccc2c(c1)-c1nc(-c3ccc(Cl)cc3)cc(-c3coc4ccccc4c3=O)c1CO2,.,.,-2%[46.1 µM],-11%[46.1 µM],.
O=C(NCCCN1CCC(Cc2ccccc2)CC1)C1CC(=O)N(C2CCCCCC2)C1 (stereo not given),5,13,14µM*,-12%,-7%
Cc1ccc(NC(=O)c2ccc3ccccc3n2)cc1S(=O)(=O)N1CCOCC1,6,51,?,?,3%
CSc1nc(N)nc(-c2cccs2)c1C#N,13,17,?,2%,6%
COc1ccc(-c2csc(NC3OC(=O)c4c3ccc(OC)c4OC)n2)cc1OC (stereo not given),12*,12,?,-11%,-18%
N#Cc1cc2c(nc1SCc1ccncc1)CCC2,43*,102*,?,16%,56%
Cc1ccc2nc(NC(=O)c3ccc(Br)o3)sc2c1,45*,95*,.,.,-2%
COc1ccc(NC(=O)c2cc3ccc(O)cc3o/c2=N\O)cc1,15*,24,?,?,-1%
Cc1cc(C(=O)N2CCc3c([nH]c4ccccc34)C2c2c(F)cccc2Cl)no1 (stereo not given),-1,4,?,?,-8%
Cc1ccccc1SCC(=O)OCC(=O)Nc1sccc1C(N)=O,6,-4,-20%,23%,0%[11.6 µM]
O=C(OCc1nnc(-c2ccccc2)o1)c1ccc(Br)o1,.,.,-19%[46.1 µM],5%,-9%
CN(C)c1ccc(/C=N/NC(=O)CCCCCNC(=O)c2ccccc2)cc1,55*,60*,20%[46.1 µM],-24%,-10%
COCCCNC(=S)N/N=C/c1cccc(OC)c1O,42*,49*,3%[46.1 µM],-6%,45%
Cc1ccc(SC(C)c2nc(-c3ccncc3)no2)cc1 (stereo not given),8,32,0%,-11%,21%
Cc1ccc(NC(=O)COc2nc(C)cs2)cc1,-1,-4,10%,-1%,0%
SMILES,Cycloheximide cs,Shiga toxin inh,MARV entry inh,Lassa entry inh,AMA1-RON2 inh
CC(C)Cn1c(=O)c2ccccc2n2c(CCC(=O)O)nnc12,-3,0,.,.,-2%
CCCOc1ccc(NC(=O)CC2C(=O)N(c3ccc(Cl)cc3)C(=O)N2CCc2ccncc2)cc1 (stereo not given),.,.,.,25%[46.1 µM],.
Nc1cc(N)nc(SCCN2CCCCC2)n1,-2,-11,-13%,-4%,-2%
CCS(=O)(=O)N1CCC(C(=O)Nc2ccc(C(C)=O)cc2)CC1,0,4,.,.,2%
Cn1nnnc1SCC(=O)Nc1ccc2c(c1)OCCO2,33*,81*,.,.,-5%
O=C(OCC#CCSc1nc2ccccc2s1)c1ccco1,37*,69,?,36%[14.3 µM],35%
CSc1nnc(CCCCCCCCc2nnc(SC)o2)o1,-4,-7,.,.,-3%
CCOc1ccc2nc(SCC(=O)NCc3ccco3)sc2c1,18*,45,-2%,-2%,?
CCCn1cnc2sc(C(N)=O)c(C)c2c1=O,7,24,-20%,19%,-2%
CN(C)CCCCOc1ccc(Br)cc1Cl,14*,28,?,-17%,2%
